In PubChem BioAssay (EPA / NIEHS) one finds AC50 and outcome data, which are given here for 36 molecules.

Results filed as inconclusive are left out. Active and inactive are the calls of the source. The calls were made as follows: active = hit-call score of the fitted dose curve at least 0.9, where 1 is the maximum; inconclusive = response in the unintended direction; inactive = score below 0.9.

Read-out in this assay: xenobiotic metabolism (CYP1A1), CYP1A1 (gene 1543)
Briefly: CLD_CYP1A1_24hr: CellzDirect (CLD) Gene Expression Assay for xenobiotic metabolism (CYP1A1) at 24 hours (AID 2283673). Here is the method: CLD_24hr is a cell-based, multiplexed-readout assay that uses hepatocyte, a human liver primary cell, with measurements taken at 24 hours after chemical dosing in a 96-well plate.CLD_CYP1A1_24hr is one of 16 assay component(s) measured or calculated from the CLD_24hr assay. It is designed to make measurements of mRNA induction, a form of inducible reporter, as detected with chemiluminescence signals by Quantitative Nuclease Protection Assay (qNPA) technology.Data from the assay component CLD_CYP1A1_24hr was analyzed at the endpoint, CLD_CYP1A1_24hr, in the positive analysis fitting direction relative to DMSO as the negative control and baseline of activity. Using a type of inducible reporter, gain-of-signal activity can be used to understand changes in the reporter gene as they relate to the gene CYP1A1. Furthermore, this assay endpoint can be referred to as a primary readout. To generalize the intended target to other relatable targets, this assay endpoint is annotated to the cyp intended target family, where subfamily is xenobiotic metabolism.
Human hepatocyte cultures were treated daily for two consecutive days with fresh dosing solutions containing appropriate concentrations of the 320 ToxCast chemicals (chemical identities were blinded to CellzDirect and other ToxCast collaborators), vehicle control (0.2% DMSO), and positive control inducers as summarized in Table 1. Due to the large number of treatment groups and chemicals examined, the ToxCast chemicals were divided into two groups (spanning two independent cultures of hepatocytes from separate donor preparations (Hu778: ToxCast plates 1 and 2; Hu776: ToxCast plates 3 and 4). Each preparation of human hepatocyte cultures was treated with respective vehicle control, medium only control, set of six positive controls/reference chemicals for the five hepatic receptor pathways, and a subset of eight of the ToxCast chemicals (indoxacarb, pyrithiobac-sodium, norflurazon, cyhalofop-butyl, methomyl, thiram, acetochlor, and propiconazole). These replicate data, coupled with internal replicates designed within the blinded ToxCast chemical library, provided additional data to evaluate interindividual differences between hepatocyte preparations and their potential impact on chemical profiles.Cell morphology and integrity were evaluated using phase-contrast microscopy as an indicator of hepatocyte cell health (Tyson & Green, 1987). Cultures for each treatment group (i.e., media, vehicle [0.2% DMSO], positive control inducers [multiple concentrations], and the ToxCast chemicals [multiple concentrations]) were observed and cell morphology was assessed relative to vehicle control cultures at each harvest time point (0, 6, 24, or 48 h). […] Images were evaluated at the conclusion of the study to assess changes in cell integrity and account for the effects of chemical exposure on uncharacteristic changes in concentration-dependent gene expression profiles. The results from these determinations of apparent cytotoxicity were annotated (yes/no) alongside the corresponding qNPA data for reference.At the conclusion of each treatment period, hepatocyte cultures (96-well) were washed with 1 volume of HBSS, lysed by addition of 25 ul ArrayPlate lysis buffer (HTG, Tucson, AZ), and 70 ul/well of Denaturation Oil, denatured by incubation at 95C for 10 min, and frozen at approximately -70C until analysis by nuclease protection assay (qNPA) (Roberts et al., 2007). For qNPA analysis, cell lysates were thawed at 50C for approximately 30 min, qNPA probes were added, and samples were incubated at 95C for 10 min to begin the detection process by denaturing the target RNA, dissociating the duplexes and secondary structure hybridization. At the conclusion of the hybridization period, S1 nuclease reagent was added to each sample to digest all nonprotected nucleotides at 50C for 60-90 min. […]
In the case of `CC(C)(C)[C@@H](O)[C@@H](Cc1ccc(Cl)cc1)n1cncn1`, the AC50 was 12.1 µM (active).
As for `CCCCOCCOCCOCc1cc2c(cc1CCC)OCO2`, the AC50 is 2.56 µM (active).
As to `CCNc1nc(N)nc(Cl)n1`, the result was inactive.
As for `CSC(=O)c1cccc2nnsc12`, the AC50 is 20 µM (active).
In the case of `COC(=O)c1c(Cl)nn(C)c1S(=O)(=O)NC(=O)Nc1nc(OC)cc(OC)n1`, the molecule was classed as inactive.
As for `Oc1ccc(C(c2ccc(O)cc2)C(Cl)(Cl)Cl)cc1`, the result was inactive.
Turning to `COc1c(Cl)ccc(Cl)c1C(=O)O`, the call was inactive.
Same read-out and setting: for `O=C(O)C1(C(=O)Nc2ccc(Cl)cc2Cl)CC1` the value was “inactive”; for `COC(=O)CSc1cc(N=c2sc(=O)n3n2CCCC3)c(F)cc1Cl`, “inactive”.
The same measure, in the same setting: for `CC(C)(c1ccc(O)cc1)c1ccc(O)cc1` the value was “inactive”.
On the same count and under the same terms, the value for `COC(=O)c1ccc(I)cc1S(=O)(=O)NC(=O)Nc1nc(C)nc(OC)n1` was “inactive”; that for `CCCCCOC(=O)COc1cc(N2C(=O)C3=C(CCCC3)C2=O)c(F)cc1Cl` was “inactive”; that for `CCOC(=O)C(C)Oc1ccc(Oc2nc3ccc(Cl)cc3o2)cc1` (stereo unspecified) was “inactive”.
As for `CCCN(CCC)C(=O)SCC`, the result was inactive.
Turning to `COC(=O)c1cccc(C)c1S(=O)(=O)NC(=O)Nc1nc(OCC(F)(F)F)nc(N(C)C)n1`, the AC50 was 5.36 µM (active).
Turning to `CCOC(=O)NCCOc1ccc(Oc2ccccc2)cc1`, the molecule was classed as inactive.
As to `COc1nc(C)nc(NC(=O)NS(=O)(=O)c2ccccc2OCCCl)n1`, the molecule was called inactive.
`c1ccc2[nH]c(-c3cscn3)nc2c1`: the AC50 was 0.226 µM (active).
Consider `CCOC(=O)[C@H](C)Oc1ccc(Oc2nc3ccc(Cl)cc3o2)cc1`, for which the molecule was classed as inactive.
Take `C=CCOC(Cn1ccnc1)c1ccc(Cl)cc1Cl` (stereo unspecified): the AC50 is 1.07 µM (active).
In the case of `S=C([S-])NCCNC(=S)[S-].[Mn+2]`, the outcome was inactive.
On to `COC(=O)c1ccccc1C(=O)O`, for which the AC50 is 0.117 µM (active).
As for `CCCCC(CC)CN1C(=O)C2C3C=CC(C3)C2C1=O` (stereo unspecified), the AC50 was 20 µM (active).
For `CCCCCCC(C)OC(=O)COc1nc(F)c(Cl)c(N)c1Cl` (stereo unspecified), the molecule was classed as inactive.
In the case of `CN(C)C(=O)Nc1ccc(Cl)c(Cl)c1`, the AC50 was 4.24 µM (active).
For the molecule `O=C(Nc1ccc([N+](=O)[O-])cc1Cl)c1cc(Cl)ccc1O`, the AC50 is 7.01 µM (active).
Regarding `N#CSCSc1nc2ccccc2s1`, the AC50 was 4.74 µM (active).
Consider `CC1(C)C(C=C(Cl)Cl)C1C(=O)OCc1cccc(Oc2ccccc2)c1` (stereo unspecified), for which the result was inactive.
`c1ccc(Nc2ccccc2)cc1`: the molecule was classed as inactive.
On to `COC(=O)c1ccccc1S(=O)(=O)NC(=O)Nc1nc(OC(F)F)cc(OC(F)F)n1`, for which the AC50 is 0.0569 µM (active).
Same read-out and setting: for `CCCCOC(=O)[C@@H](C)Oc1ccc(Oc2ccc(C(F)(F)F)cn2)cc1` the value was 20 µM (active); for `CCCN(CCC)c1c([N+](=O)[O-])cc(C(F)(F)F)c(N)c1[N+](=O)[O-]`, 3.83 µM (active).
Regarding `Cc1nn(C)c(Oc2ccccc2)c1C=NOCc1ccc(C(=O)OC(C)(C)C)cc1`, the outcome was inactive.
On to `CCOC(=O)COc1cc(-n2ncc(C(F)(F)F)c(C)c2=O)c(F)cc1Cl`, for which the molecule was called inactive.
Regarding `COC(=O)c1ccc(CNS(C)(=O)=O)cc1S(=O)(=O)NC(=O)Nc1nc(OC)cc(OC)n1`, the result was inactive.
Consider `CCN(Cc1c(F)cccc1Cl)c1c([N+](=O)[O-])cc(C(F)(F)F)cc1[N+](=O)[O-]`, for which the AC50 is 0.786 µM (active).

The term AC50 denotes the concentration giving half of the maximal activity seen.
